About 2,100 (3.2%) of roughly 65,000 compounds showed an effect of 50% or more. The median lay at about -52%. The entries come from a sample that favours strong results as a whole.
System: Plasmodium falciparum
Experiment: Screen against P. falciparum Asexual Blood Stage (ABS), at 5uM
Type: functional, Dd2
Conditions: tested at 5 uM

Row | SMILES | INHIBITION [%]
1 | CC(C)CCN1CCC2(CNS(=O)(=O)c3cccnc3O2)C1 (stereo unspecified) | -5.49
2 | COc1ccc(CC(=O)N2CCN(Cc3ccco3)C[C@@H]2C)cc1 | -22.3
3 | CCn1ccnc1CN1CCCC(CO)(Cc2cccc(Cl)c2)C1 (stereo unspecified) | 76.8
4 | c1cc(COC[C@H]2CCC[C@]23CNCCO3)ccn1 | 14.9
5 | O=C(c1ccc(C2CCCN2)s1)N1CCN2CCC1CC2 (stereo unspecified) | -75.7
6 | CCN(CC)Cc1ccccc1NC(=O)N(C)Cc1ccccc1O | 85
7 | CNC(=O)[C@@H]1CN(Cc2ccccc2)C[C@H]1C(=O)c1ccc(F)cc1 | -109
8 | CC(=O)N1CCOCC2(CN(Cc3ccccn3)CCO2)C1 (stereo unspecified) | -107
9 | CC[C@H]1CN2CC[C@H]1C[C@@H]2CNCc1ccc2c(c1)OCO2 | 60.9
10 | Cc1ccc(CC(=O)N2CCN(CC(O)C(C)(C)C)CC2)cn1 (stereo unspecified) | -202
11 | CN(Cc1cccnc1)[C@@H]1CN(CC2CC2)[C@@H]2CCCO[C@H]12 | -1.12
12 | Oc1cc(C2CCCCN2Cc2cccs2)nc(-c2ccccn2)n1 (stereo unspecified) | 85.9
13 | Cc1nc(CN2CCC23CCN(C(=O)c2ccncc2)CC3)cs1 | 2.76
14 | O=C(CCc1ccsc1)N1CCC(C(=O)O)(c2ccccc2)CC1 | -103
15 | Cc1cc(CN2CCc3nc(N4CCOCC4)nc(O)c3CC2)c(C)s1 | 77.6
16 | CC(C)CCN1C[C@@H]2C[C@H](C(=O)Nc3cccnc3)[C@H](C1)O2 | -112
17 | c1cnc(N2CCO[C@H]3CN(CC4CCOCC4)C[C@H]32)nc1 | -125
18 | CC(C)=CCN1C[C@@H]2CC[C@H]1CN(Cc1cc(=O)[nH]c(=O)[nH]1)C2 | 4.88
19 | Cc1cc(CN2CC[C@@H]3O[C@@H](c4nnc(C)o4)C[C@H]3C2)no1 | -68.8
20 | OCc1csc(N2CCCC(COc3cccc(F)c3)C2)n1 (stereo unspecified) | 81.2
21 | Cc1ccc2c(c1)C1(CCNCC1)CC2NC(C)C (stereo unspecified) | -31.2
22 | CSc1ccccc1C(=O)C1CCCN(Cc2cc(C(C)C)[nH]n2)C1 (stereo unspecified) | -93.2
23 | CCN1CC2(CC1=O)CN(Cc1ccccn1)CCN(C(C)=O)C2 (stereo unspecified) | -40.2
24 | COC(=O)N1CCC(Nc2ccc(C#N)c(Cl)c2)C1 (stereo unspecified) | 22.4
25 | CCCn1ncc(CN2CCCC(C(=O)c3ccc(SC)cc3)C2)c1C (stereo unspecified) | 65.8
26 | O=C(Nc1cccnc1)[C@H]1C[C@@H]2CCN(Cc3nccs3)C[C@@H]2O1 | -177

Row | SMILES | INHIBITION [%]
27 | c1cncc(CN2CCO[C@@H]3CN(Cc4ccoc4)CC[C@@H]3C2)c1 | 30.1
28 | CCC(C)N1CCC(Oc2ccc(C(=O)NCCN(C)C)cc2Cl)CC1 (stereo unspecified) | 79.7
29 | CN1CCN(S(C)(=O)=O)Cc2cccnc21 | -87.7
30 | Cc1ccc2c(c1)C1(CCNCC1)CC2NCCO (stereo unspecified) | -23.2
31 | CCN(CC)CCNC(=O)c1ccc(-n2ccc3ccccc32)s1 | 90.5
32 | Cc1ccccc1OCC(=O)N1CCN(C2CCOC2=O)CC1 (stereo unspecified) | -28.3
33 | O=C(Cc1cccs1)N1CC[C@H]2[C@H]1CCN2Cc1cccnc1 | 19.8
34 | CC(C)=CCN1C[C@@H]2CC[C@H]1CN(C(=O)CSc1ccncc1)C2 | -26.7
35 | CC(C)c1cc(N(C)Cc2cc(C3CC3)on2)n2nccc2n1 | 80.3
36 | COc1ccc(CN2C[C@H]3CCC[C@@H](CN(C)C)[C@H]3C2)cn1 | 50
37 | CCN1CCCC12CCN(Cc1cccnc1OC)CC2 | -69.1
38 | CN(C)C(=O)N1CCCC2(CCN(Cc3ccncc3)C2)C1 (stereo unspecified) | -29.6
39 | O=C(c1ccccc1)N1CCO[C@@H]2CNC[C@@H]21 | -70.7
40 | Cc1noc(C)c1CN1CCO[C@H]2[C@H](Oc3ccccn3)CC[C@@H]21 | -42.5
41 | Cc1cccc(CO[C@@H]2CC[C@H]3[C@H]2OCCN3Cc2ccoc2)n1 | -50.4
42 | Cc1cc(N(C)C)cc(C2CCN(S(=O)(=O)c3cccs3)C2)n1 (stereo unspecified) | 84.1
43 | COC(=O)NCCC(=O)NC(C)Cc1ccccc1Br (stereo unspecified) | -138
44 | Fc1cnc(N2CCCC3(CN(Cc4cccs4)CCO3)C2)nc1 (stereo unspecified) | -78.4
45 | CO[C@@H]1CN(Cc2scnc2C)[C@@H]2CCCO[C@@H]21 | -39.6
46 | c1cnc(NC[C@@H]2CCC[C@@H]3CN(Cc4cccnc4)C[C@@H]32)nc1 | 42.2
47 | COCC1CN(c2ccc(C#N)c(Cl)c2)CCO1 (stereo unspecified) | -35.5
48 | CCn1ccnc1CN1CCCN(C(=O)Cc2ccc(C)nc2)CC1 | -85.3
49 | CC(Cc1ccccc1Br)NC(=O)CCS(C)(=O)=O (stereo unspecified) | -38.5
50 | Cc1noc(C)c1CN1CCO[C@H]2CN(Cc3cccnc3)C[C@H]21 | 0.607
51 | c1ccc(COC[C@H]2CC[C@H]3[C@H](CCN3Cc3ccco3)O2)nc1 | -63.4
52 | O=C(NCCCOCC1CC1)Nc1ccc(-n2cncn2)c(F)c1 | 88.3

Row | SMILES | INHIBITION [%]
53 | CCN(CC)CCNS(=O)(=O)c1cccc(CSC)c1 | 83.4
54 | Cc1cc(-n2cccn2)ccc1CN1CCOCC(CN(C)C)C1 (stereo unspecified) | 73
55 | O=C(Cc1ccccc1F)N1CCN(Cc2noc(C3CC3)n2)CC1 | -69
56 | O=C(c1ccccc1F)N1CC2(CCNCC2)c2cc(Cl)ccc21 | 77
57 | CCC[C@H]1CN(S(=O)(=O)c2c(C)noc2C)C[C@@H]1N | 82.5
58 | Cc1c(F)cccc1S(=O)(=O)NC(C)(C)CN | 80.9
59 | Cc1cccc(OCC2CCCN(C(=O)CN(C)C3CCNCC3)C2)c1 (stereo unspecified) | 73.8
60 | CN(C)CCN1CCCC12CCCN(C(=O)c1cccnc1)C2 (stereo unspecified) | -10.1
61 | Cc1cn2c(n1)C(CNCc1cccc3c1OCO3)CCC2 (stereo unspecified) | 82.1
62 | Cc1ccc(NC(=O)CNC(C)Cc2ccsc2)cc1F (stereo unspecified) | 22.9
63 | Cc1nn(CCNC(C)Cn2cncn2)c(C)c1Cl (stereo unspecified) | -44.7
64 | c1cc(CN2C[C@@H]3OCCN(CC4CCCO4)[C@@H]3C2)ccn1 (stereo partly specified) | -111
65 | COc1ccc(C2SCC(=O)Nc3ccsc32)cc1OC (stereo unspecified) | -6.6
66 | CC(C)Nc1ccnc(N2Cc3cnc(C(C)(C)C)nc3C2)n1 | 50.1
67 | N#Cc1cccc(N2CCCC3(CNCCO3)C2)n1 (stereo unspecified) | -104
68 | CC(C)c1nc(CNCC2CCCN2c2cccnn2)cs1 (stereo unspecified) | 71.1
69 | CN(Cc1ccco1)[C@@H]1CN(Cc2cccnc2)[C@@H]2CCCO[C@H]12 | -40.9
70 | OCCCN(CCc1cccc(F)c1)C1CC1 | -63.8
71 | C1=C(c2c[nH]c3ncccc23)CCN(Cc2nnc(C3CC3)o2)C1 | -48.5
72 | Cc1cc(C)c(CNc2ncnc3ccccc23)c(=O)[nH]1 | 14.5
73 | NC(=O)CC1CC2(CCNCC2)c2cc(F)ccc21 (stereo unspecified) | -82.7
74 | CC[C@H]1CN2CC[C@H]1C[C@@H]2CNCc1ccc(OC(F)(F)F)cc1 | 85.7
75 | OC1(CN2CCC(Oc3cccc(C(F)(F)F)c3)CC2)CCNC1 (stereo unspecified) | 90.3
76 | c1cncc(NCCNC2CCCNC2)c1 (stereo unspecified) | -1.26
77 | O=C(N[C@@H]1CN(Cc2ccccn2)[C@@H]2COC[C@@H]21)C1CCC1 | -89.5
78 | COCC(=O)NC(C)Cc1cccc(OC)c1 (stereo unspecified) | -118

Row | SMILES | INHIBITION [%]
79 | c1cnnc(N2CCCC2CNCc2nc(-c3cccs3)no2)c1 (stereo unspecified) | 72.2
80 | COc1ccccc1CC(C)N(C)CCS(C)(=O)=O (stereo unspecified) | 1.1
81 | O=C1CO[C@@H]2CNC[C@H]2N1CC1CC1 | -97.4
82 | CC[C@H]1CN2CC[C@H]1C[C@@H]2CNC(=O)Nc1cc(OC)cc(OC)c1 | 63.8
83 | CCN1CCN(C)C(=O)C12CCN(C(=O)Cc1ccccn1)CC2 | -113
84 | Cc1cnn(CCNCC(O)c2ccc(C(F)(F)F)cc2)c1 (stereo unspecified) | 72.6
85 | CN1CCCCC1c1ccc(-n2ccnc2)nc1 (stereo unspecified) | -5.64
86 | Cc1cc(NCCN)nc(-c2ccccc2O)n1 | 79.2
87 | CC(NCCc1nccn1Cc1ccccc1)c1cccs1 (stereo unspecified) | 86.8
88 | c1cc(CN2CC[C@@H]3CN(c4cnccn4)C[C@@H]3C2)ccn1 | -72.2
89 | COCCN1CCN(c2ccc(C)nn2)Cc2ccc(C)nc21 | -54.8
90 | O=C1N(CCCc2ccccc2)CCCC1(O)CNCC1CCCCC1 (stereo unspecified) | 72.4
91 | O=C([C@H]1CN(Cc2ccncc2)C[C@H]2OCC[C@@H]12)N1CCCCO1 | -89.5
92 | CCc1cc(N2CCNCC2)n2nc(C)c(C)c2n1 | -115
93 | c1ccc(OCC2C[C@@H]3[C@@H](C2)OCCN3Cc2ccoc2)nc1 (stereo partly specified) | 12
94 | CC(Cn1cccn1)NCC(=O)NCCc1cccs1 (stereo unspecified) | -8.14
95 | Clc1ccccc1C1(c2ccnc(C3CCCC3)n2)CCNCC1 | 83
96 | CC(C)(C)CC(=O)N1C[C@@H]2C[C@@H]1CN2 | 30
97 | c1ccc(CN2C[C@H]3CCC[C@@]3(COCC3CC3)C2)nc1 | -64.4
98 | COc1ccc(-c2n[nH]cc2C2SCC(=O)Nc3[nH]ncc32)cc1 (stereo unspecified) | -21.3
99 | CN1CCCN(C(=O)c2ccnn2-c2ccc3ccccn23)CC1 | 70.8
100 | CC(C)C(=O)N1CCCC2(CCCN2Cc2cccnc2)C1 (stereo unspecified) | -13.9
101 | O=C(C1CCCC1)N1C[C@H]2CNC[C@H]2C1 | -5.05
